Data on 8 sequences can be found in publication PMC7862700, “An all-to-all approach to the identification of sequence-specific readers for epigenetic DNA modifications on cytosine”.

Test in all cases: DAPPL (digital affinity profiling via proximity ligation, sequencing); 10 mM Tris-HCl pH 7.5, 50 mM NaCl, 1 mM DTT, 4% glycerol, room temperature, 30 min; GST-TFs on glutathione beads, 16-mer random dsDNA library, 0.1% formaldehyde crosslink after washing; high values mean tight binding
What all share (settings): protein: recombinant; tags: N-terminal GST; dsDNA, one strand shown

One assay addresses T1, FLI1 (Homo sapiens, UniProt Q01543 1-452).
T1 sequence: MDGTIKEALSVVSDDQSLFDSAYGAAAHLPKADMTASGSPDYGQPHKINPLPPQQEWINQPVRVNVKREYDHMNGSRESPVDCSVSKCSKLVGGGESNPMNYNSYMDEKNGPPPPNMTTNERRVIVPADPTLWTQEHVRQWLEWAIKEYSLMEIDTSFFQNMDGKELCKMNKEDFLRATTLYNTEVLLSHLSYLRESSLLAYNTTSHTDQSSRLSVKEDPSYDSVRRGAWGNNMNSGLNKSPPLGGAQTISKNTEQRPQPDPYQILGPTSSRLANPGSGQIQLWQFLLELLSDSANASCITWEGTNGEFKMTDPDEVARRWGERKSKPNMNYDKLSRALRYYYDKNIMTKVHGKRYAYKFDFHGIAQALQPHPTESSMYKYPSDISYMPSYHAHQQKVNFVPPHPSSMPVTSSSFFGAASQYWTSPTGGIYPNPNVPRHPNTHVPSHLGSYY
The essentials: (§1)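 After expression in yeast as GST fusions, human transcription factors were bound to glutathione beads, DNA-barcoded and mixed with a tag-only sample. The pools were incubated with 200 nmole of a 16-mer random double-stranded DNA library in Tris/NaCl/DTT/glycerol buffer (30 min, room temperature), washed and crosslinked with 0.1% formaldehyde. Proximity ligation with BsaI/T4 ligase ran for 1 h at 37 °C, before PCR amplification and sequencing on an Illumina NextSeq500. Binding signal is a hexamer's read frequency for a factor divided by its frequency for the tag-only sample.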

The target of the next assay is T2, ELK1 (Homo sapiens, UniProt P19419 1-428).
T2 sequence: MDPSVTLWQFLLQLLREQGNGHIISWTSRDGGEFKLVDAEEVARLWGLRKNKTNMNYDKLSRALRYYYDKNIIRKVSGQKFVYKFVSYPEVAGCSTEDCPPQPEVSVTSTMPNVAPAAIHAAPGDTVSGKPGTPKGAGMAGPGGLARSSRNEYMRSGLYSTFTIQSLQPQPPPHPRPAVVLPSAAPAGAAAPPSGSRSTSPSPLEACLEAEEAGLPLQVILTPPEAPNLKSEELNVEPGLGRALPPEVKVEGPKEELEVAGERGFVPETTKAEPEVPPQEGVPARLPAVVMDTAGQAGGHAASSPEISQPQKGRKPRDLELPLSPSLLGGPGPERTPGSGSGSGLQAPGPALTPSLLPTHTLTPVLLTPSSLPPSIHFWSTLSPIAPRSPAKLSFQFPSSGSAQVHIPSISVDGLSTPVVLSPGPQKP
The method in brief: as §1

A further assay deals with T3, GABPA (Homo sapiens, UniProt Q06546 1-454).
T3 sequence: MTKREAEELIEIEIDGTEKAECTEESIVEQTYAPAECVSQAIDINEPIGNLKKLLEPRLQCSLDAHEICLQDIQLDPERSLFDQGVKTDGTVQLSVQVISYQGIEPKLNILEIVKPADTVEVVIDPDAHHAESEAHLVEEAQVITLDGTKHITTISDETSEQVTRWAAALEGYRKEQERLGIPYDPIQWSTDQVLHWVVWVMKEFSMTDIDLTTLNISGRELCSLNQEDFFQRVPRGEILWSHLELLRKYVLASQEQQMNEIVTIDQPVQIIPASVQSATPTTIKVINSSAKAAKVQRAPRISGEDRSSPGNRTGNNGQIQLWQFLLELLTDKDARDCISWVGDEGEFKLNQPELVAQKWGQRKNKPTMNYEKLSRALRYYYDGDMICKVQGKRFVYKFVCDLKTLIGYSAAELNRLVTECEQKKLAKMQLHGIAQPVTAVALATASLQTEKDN
The essentials: as §1

In the next assay the target is T4, ERG (Homo sapiens, UniProt P11308 1-479).
T4 sequence: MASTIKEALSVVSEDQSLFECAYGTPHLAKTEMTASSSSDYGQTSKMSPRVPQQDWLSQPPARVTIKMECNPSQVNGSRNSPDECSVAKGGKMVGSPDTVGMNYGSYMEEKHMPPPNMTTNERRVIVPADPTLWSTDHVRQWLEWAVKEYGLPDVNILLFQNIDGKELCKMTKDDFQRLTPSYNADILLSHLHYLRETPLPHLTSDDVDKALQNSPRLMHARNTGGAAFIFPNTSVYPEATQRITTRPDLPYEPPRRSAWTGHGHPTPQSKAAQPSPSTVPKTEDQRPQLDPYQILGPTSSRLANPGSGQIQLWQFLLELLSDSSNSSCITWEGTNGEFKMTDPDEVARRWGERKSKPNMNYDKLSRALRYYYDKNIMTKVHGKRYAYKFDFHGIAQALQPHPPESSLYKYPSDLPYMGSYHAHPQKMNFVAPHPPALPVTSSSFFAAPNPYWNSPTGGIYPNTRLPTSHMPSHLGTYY
The method in brief: as §1

The target of the next assay is ELF1 (Homo sapiens, UniProt P32519 1-619). The essentials:
as §1

The next assay deals with T5, EHF (Homo sapiens, UniProt Q9NZC4 1-300).
T5 sequence: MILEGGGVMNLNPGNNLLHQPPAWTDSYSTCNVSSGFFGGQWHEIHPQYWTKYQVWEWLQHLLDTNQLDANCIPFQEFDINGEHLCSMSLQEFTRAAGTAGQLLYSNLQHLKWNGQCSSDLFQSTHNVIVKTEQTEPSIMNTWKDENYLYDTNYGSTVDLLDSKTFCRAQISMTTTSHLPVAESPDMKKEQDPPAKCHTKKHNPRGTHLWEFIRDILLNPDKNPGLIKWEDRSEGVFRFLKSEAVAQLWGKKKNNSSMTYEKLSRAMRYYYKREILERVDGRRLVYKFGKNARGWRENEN
The method in brief: as §1

The next assay addresses SPI1 (Homo sapiens, UniProt P17947 1-270). The essentials: as §1
In the next assay the target is SPIB (Homo sapiens, UniProt Q01892 1-262). The essentials:
as §1

Another assay concerns the target T6, ELK3 (Homo sapiens, UniProt P41970 1-407).
T6 sequence: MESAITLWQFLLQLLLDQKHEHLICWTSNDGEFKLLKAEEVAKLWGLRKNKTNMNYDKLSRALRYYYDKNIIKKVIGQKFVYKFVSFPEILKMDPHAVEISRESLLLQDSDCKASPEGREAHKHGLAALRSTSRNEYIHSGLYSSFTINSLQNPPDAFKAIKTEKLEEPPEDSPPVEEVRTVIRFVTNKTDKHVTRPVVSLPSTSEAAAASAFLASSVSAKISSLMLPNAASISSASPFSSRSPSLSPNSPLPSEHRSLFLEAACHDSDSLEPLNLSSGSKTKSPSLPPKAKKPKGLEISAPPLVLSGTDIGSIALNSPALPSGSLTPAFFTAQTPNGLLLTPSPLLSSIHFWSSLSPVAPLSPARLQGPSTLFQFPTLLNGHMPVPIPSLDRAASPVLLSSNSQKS
The essentials:
as §1

Chain of SPIB (Q01892 whole entry): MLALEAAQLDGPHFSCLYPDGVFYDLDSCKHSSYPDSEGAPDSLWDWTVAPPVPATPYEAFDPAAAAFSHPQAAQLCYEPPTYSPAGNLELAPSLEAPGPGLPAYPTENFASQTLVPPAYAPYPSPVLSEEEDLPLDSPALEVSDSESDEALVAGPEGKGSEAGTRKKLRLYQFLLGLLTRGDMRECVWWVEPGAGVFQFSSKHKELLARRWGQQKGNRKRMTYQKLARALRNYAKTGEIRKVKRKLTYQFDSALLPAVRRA
Chain of ELF1 (P32519 whole entry): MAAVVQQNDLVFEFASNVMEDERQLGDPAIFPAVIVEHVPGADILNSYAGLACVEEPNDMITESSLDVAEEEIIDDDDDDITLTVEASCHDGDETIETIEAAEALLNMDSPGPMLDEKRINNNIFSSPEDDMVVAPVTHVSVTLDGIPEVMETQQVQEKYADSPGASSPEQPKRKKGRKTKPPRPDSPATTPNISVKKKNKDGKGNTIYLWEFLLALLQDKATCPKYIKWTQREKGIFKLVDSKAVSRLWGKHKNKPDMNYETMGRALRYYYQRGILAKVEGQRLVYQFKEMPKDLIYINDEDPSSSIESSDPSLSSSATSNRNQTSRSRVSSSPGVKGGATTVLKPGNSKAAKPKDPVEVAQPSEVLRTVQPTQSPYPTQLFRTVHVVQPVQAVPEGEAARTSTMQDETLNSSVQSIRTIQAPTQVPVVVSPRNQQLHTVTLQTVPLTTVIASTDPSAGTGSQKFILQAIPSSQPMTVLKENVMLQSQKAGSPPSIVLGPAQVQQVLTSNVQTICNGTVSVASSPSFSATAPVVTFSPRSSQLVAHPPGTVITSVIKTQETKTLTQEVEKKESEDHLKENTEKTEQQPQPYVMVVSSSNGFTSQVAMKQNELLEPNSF

On to TAAATC, for which the binding signal with FLI1 was 1.15 fold enrichment (6-mer frequency, TF over GST control); in the assay with ELK1, 1.28 fold enrichment (6-mer frequency, TF over GST control); in the assay with GABPA it was 1.24 fold enrichment (6-mer frequency, TF over GST control); with ERG it was 1.2 fold enrichment (6-mer frequency, TF over GST control); in the assay with ELF1, 1.23 fold enrichment (6-mer frequency, TF over GST control); in the assay with EHF, 1.17 fold enrichment (6-mer frequency, TF over GST control). In addition, the binding signal with SPI1 was 1.21 fold enrichment (6-mer frequency, TF over GST control); with SPIB it was 1.12 fold enrichment (6-mer frequency, TF over GST control); with ELK3, 1.35 fold enrichment (6-mer frequency, TF over GST control).

As to ACGTTA, the binding signal with FLI1 is 1.11 fold enrichment (6-mer frequency, TF over GST control); in the assay with ELK1, 1.14 fold enrichment (6-mer frequency, TF over GST control); in the assay with GABPA, 1.11 fold enrichment (6-mer frequency, TF over GST control); with ERG, 1.21 fold enrichment (6-mer frequency, TF over GST control); with ELF1, 1.19 fold enrichment (6-mer frequency, TF over GST control); in the assay with EHF, 1.11 fold enrichment (6-mer frequency, TF over GST control). In addition, the binding signal was 1.19 fold enrichment (6-mer frequency, TF over GST control) with SPI1; 1.06 fold enrichment (6-mer frequency, TF over GST control) with SPIB; 1.3 fold enrichment (6-mer frequency, TF over GST control) with ELK3.

Take GTCCTT: the binding signal was 1.16 fold enrichment (6-mer frequency, TF over GST control) with FLI1; 1.2 fold enrichment (6-mer frequency, TF over GST control) in the assay with ELK1; 1.28 fold enrichment (6-mer frequency, TF over GST control) with GABPA; 1.22 fold enrichment (6-mer frequency, TF over GST control) with ERG; 1.26 fold enrichment (6-mer frequency, TF over GST control) with ELF1; 1.28 fold enrichment (6-mer frequency, TF over GST control) with EHF. In addition, the binding signal in the assay with SPI1 is 1.29 fold enrichment (6-mer frequency, TF over GST control); with SPIB it was 1.34 fold enrichment (6-mer frequency, TF over GST control); in the assay with ELK3 it was 1.25 fold enrichment (6-mer frequency, TF over GST control).

On to CTCCGT, for which the binding signal is 1.32 fold enrichment (6-mer frequency, TF over GST control) with FLI1; 1.28 fold enrichment (6-mer frequency, TF over GST control) with ELK1; 1.22 fold enrichment (6-mer frequency, TF over GST control) with GABPA; 1.16 fold enrichment (6-mer frequency, TF over GST control) with ERG; 1.21 fold enrichment (6-mer frequency, TF over GST control) in the assay with ELF1; 1.15 fold enrichment (6-mer frequency, TF over GST control) in the assay with EHF. For the same sequence, the binding signal with SPI1 is 1.19 fold enrichment (6-mer frequency, TF over GST control); with SPIB, 1.13 fold enrichment (6-mer frequency, TF over GST control); with ELK3, 1.38 fold enrichment (6-mer frequency, TF over GST control).

Consider AGTTCC, for which the binding signal in the assay with FLI1 is 2.16 fold enrichment (6-mer frequency, TF over GST control); with ELK1, 2.17 fold enrichment (6-mer frequency, TF over GST control); in the assay with GABPA it was 1.9 fold enrichment (6-mer frequency, TF over GST control); with ERG, 2.2 fold enrichment (6-mer frequency, TF over GST control); with ELF1, 1.95 fold enrichment (6-mer frequency, TF over GST control); in the assay with EHF, 2.11 fold enrichment (6-mer frequency, TF over GST control). The binding signal was 2.62 fold enrichment (6-mer frequency, TF over GST control) with SPI1; 2.36 fold enrichment (6-mer frequency, TF over GST control) with SPIB; 1.99 fold enrichment (6-mer frequency, TF over GST control) with ELK3.

For the sequence AAATGG, the binding signal in the assay with FLI1 was 1.52 fold enrichment (6-mer frequency, TF over GST control); with ELK1, 1.42 fold enrichment (6-mer frequency, TF over GST control); with GABPA, 1.49 fold enrichment (6-mer frequency, TF over GST control); with ERG, 1.56 fold enrichment (6-mer frequency, TF over GST control); with ELF1, 1.49 fold enrichment (6-mer frequency, TF over GST control); with EHF, 1.55 fold enrichment (6-mer frequency, TF over GST control). Also, the binding signal with SPI1 was 1.59 fold enrichment (6-mer frequency, TF over GST control); in the assay with SPIB, 1.43 fold enrichment (6-mer frequency, TF over GST control); with ELK3, 1.47 fold enrichment (6-mer frequency, TF over GST control).

With TAAACA, the binding signal with FLI1 was 1.19 fold enrichment (6-mer frequency, TF over GST control); with ELK1, 1.2 fold enrichment (6-mer frequency, TF over GST control); with GABPA, 1.19 fold enrichment (6-mer frequency, TF over GST control); with ERG, 1.21 fold enrichment (6-mer frequency, TF over GST control); in the assay with ELF1 it was 1.22 fold enrichment (6-mer frequency, TF over GST control); in the assay with EHF, 1.2 fold enrichment (6-mer frequency, TF over GST control). The binding signal was 1.21 fold enrichment (6-mer frequency, TF over GST control) with SPI1; 1.16 fold enrichment (6-mer frequency, TF over GST control) with SPIB; 1.23 fold enrichment (6-mer frequency, TF over GST control) with ELK3.

TCGTAC: the binding signal in the assay with FLI1 was 1.13 fold enrichment (6-mer frequency, TF over GST control); in the assay with ELK1, 1.13 fold enrichment (6-mer frequency, TF over GST control); in the assay with GABPA, 1.18 fold enrichment (6-mer frequency, TF over GST control); with ERG, 1.06 fold enrichment (6-mer frequency, TF over GST control); in the assay with ELF1 it was 1.14 fold enrichment (6-mer frequency, TF over GST control); in the assay with EHF, 1.14 fold enrichment (6-mer frequency, TF over GST control). Further, the binding signal with SPI1 is 1.06 fold enrichment (6-mer frequency, TF over GST control); with SPIB, 1.04 fold enrichment (6-mer frequency, TF over GST control); in the assay with ELK3, 1.11 fold enrichment (6-mer frequency, TF over GST control).
